Compound activity deposited in PubChem by several laboratories.
RmlCD inh 1536: M. tuberculosis RmlC/RmlD inhibition; RmlC+RmlD coupled enzyme assay, percent inhibition; primary screen in compound mixtures; P9WH09+P9WH11; inhibition, % at 3.6 µM; hit rate 0.03% among 160,000; AID 1533; in the data active = inhibition mostly above about 34%, no sharp cut-off
Target sequence (P9WH09 whole entry, looked up): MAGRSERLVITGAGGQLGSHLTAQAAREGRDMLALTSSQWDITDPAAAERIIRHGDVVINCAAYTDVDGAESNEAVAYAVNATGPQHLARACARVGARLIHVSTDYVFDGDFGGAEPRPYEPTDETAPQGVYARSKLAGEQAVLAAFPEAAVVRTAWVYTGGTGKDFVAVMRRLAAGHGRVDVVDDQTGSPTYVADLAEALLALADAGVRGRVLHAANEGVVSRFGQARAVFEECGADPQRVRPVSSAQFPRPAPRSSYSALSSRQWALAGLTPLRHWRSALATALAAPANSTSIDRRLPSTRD
Target sequence (P9WH11 whole entry, looked up): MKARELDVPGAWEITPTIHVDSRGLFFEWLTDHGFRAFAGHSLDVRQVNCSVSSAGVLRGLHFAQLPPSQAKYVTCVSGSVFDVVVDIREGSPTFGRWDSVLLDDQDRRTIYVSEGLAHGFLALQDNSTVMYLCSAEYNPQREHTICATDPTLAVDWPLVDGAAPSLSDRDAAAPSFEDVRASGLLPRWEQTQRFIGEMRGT
YopH PTP inh: inhibitors of Yersinia enterocolitica YopH tyrosine phosphatase. fluorescence Ex485/Em525. inhibition, % (test concentration not listed). hit rate 0.16% among 140,000. AID 898; in the data active = inhibition above about 50%
* marks the source's active call; other numbers are inactive results; / = no result shown. The entries come from a sample that favours hits as a whole.

SMILES	RmlCD inh 1536	YopH PTP inh
NC(=O)c1nn(-c2ccccc2)nc1N	79*	4
CC(C)c1ccc(S(=O)(=O)/N=C2/C=C(Sc3ncn[nH]3)C(=O)c3ccccc32)cc1	-15	101*
[O-]/[N+](=C\c1ccc(OC(F)F)cc1)c1ccccc1	5	55*
O=C1C(Nc2ccccc2)=C(N2CCCCC2)C(=O)c2ccccc21	-4	98*
Clc1nc(CN2CCCCC2)nc2sc3c(c12)CCC3	6	/
O=C(c1cccs1)N1CCN=C1SCc1cccnc1	-10	50*
CCN(CC)c1ccc(C=Nc2cc(C)cc(C)c2)c(O)c1	-12	-28
Cc1c2ccccc2nc2c(F)c(N(C)C)c(F)c(F)c12	-19	-6
CCN1CCN(CCCNC(=O)c2cc3cc4ccc(OC)cc4nc3o2)CC1	-3	-8
[O-]/[N+](=C/c1ccc(F)cc1)c1ccccc1	-9	53*
Cc1nc2ccccc2nc1N/N=C/c1ccc(O)cc1	3	/
CCn1c(COc2ccc(C)cc2)nnc1SCc1nc2ccccc2[nH]1	64	11
CCCn1c(=O)c(C#N)cn(C2CC2)c1=O	-8	/
CCOC(=O)c1c(C)oc2ccc(OC(=O)COc3c(F)c(F)c(F)c(F)c3F)cc12	/	-19
Cc1ccc2nc(NC(=O)c3cc(-c4ccco4)nc4ccccc34)sc2c1	5	-5
O=C(O)c1nn(CC(=O)N2CCN(S(=O)(=O)c3ccc(Cl)cc3)CC2)c(=O)c2ccccc12	-5	/
COc1ccc(SCCC(=O)NCc2ccncc2)cc1	65	/
CC(=O)OCCCNc1cc(SCc2ccco2)c2nonc2c1[N+](=O)[O-]	2	69*
CC(C)N1CCN(Cc2coc3ccccc3c2=O)CC1CCO (stereo not drawn)	7	/
CN1CCN(NC(=O)c2ccc(F)cc2)CC1	-5	-7
O=S(=O)(c1ccc(F)c(F)c1F)N1CCN(C(=S)Nc2ccccc2)CC1	-5	/
CC1(/[N+]([O-])=C/c2ccc(F)cc2)CCCCC1=O (stereo not drawn)	-4	/
CCN(CC)c1ccc(/C=N/Nc2cccc(C)c2)c(O)c1	-10	58*
O=C(Cn1cccc1C(=O)c1ccccc1)NCc1cccc(Cl)c1	31	/
O=C(c1cccs1)N1CCN=C1SCc1ccc(Cl)cc1	-13	/
SMILES	RmlCD inh 1536	YopH PTP inh
Cc1ccc(S(=O)(=O)/N=C2/C=C(Sc3ncn[nH]3)C(=O)c3ccccc32)c(C)c1	-13	101*
O=C(COC(=O)c1cc2ccccc2oc1=O)Nc1ccc(F)cc1F	8	/
COc1ccccc1NC1=C(N2CCCCC2)C(=O)c2ccccc2C1=O	/	90*
COc1ccc(N2C(=O)[C@H]3[C@@H](C2=O)C2c4ccccc4C=NN2[C@H]3C(=O)C(C)(C)C)cc1 (stereo partly drawn)	11	/
Fc1cccc2sc(Nc3nc4ccccc4s3)nc12	-2	-46
Nc1nnc(/C=C/c2ccccc2Cl)s1	0	/
C=CCNC(=O)c1ccccc1NC(=O)C1COc2ccccc2O1 (stereo not drawn)	-3	/
COc1cc2c(cc1NC(=O)CSc1nc3ccc(C)cc3[nH]1)oc1ccccc12	-86	-21
CCOC(=O)c1nn(-c2ccccc2)c(C#N)c1NC(=O)c1nn(CC)cc1Br	/	-26
COC(=O)N(NC(=O)C(O)(c1ccccc1)c1ccccc1)c1ccccc1	7	18
O=C(c1ccc(F)cc1)C1CCN(C(=S)NCC2CCCO2)CC1 (stereo not drawn)	2	/
CCCCNC(=O)/C(C#N)=C/c1ccc(F)cc1F	-18	/
Cc1ccc2c(c1)c1ncnc(N3CCC4(CC3)OCCO4)c1n2C	10	-33
CCN(CC)c1ccc(/C=N/NC(=O)OC)c(O)c1	/	2
CCN(CC)c1ccc(/C=N/Nc2ccccc2)c(O)c1	/	51*
O=C(O)CCCNC(=O)CCCn1nnc2ccccc2c1=O	-9	/
CCN(CC)c1ccc(/C=N/Nc2ccc(C)cc2)c(O)c1	11	83*
COc1ccc2cc3cc(C(=O)NCCCN4CCOCC4)oc3nc2c1	51*	-33
Cc1ccnc(SCC(=O)Nc2sc3c(c2C#N)CCC(C(C)(C)C)C3)n1 (stereo not drawn)	/	1
O=C(NC1CCN(C(=O)C2CCCCC2)CC1)c1ccccc1	-2	/
CN(C)c1c2ccccc2nc2c(F)c(F)c(F)c(F)c12	41*	/
CCn1nc(-c2ccccc2)nc2c(=O)n(C)c(=O)nc1-2	/	102*
Cc1cccn2c(=O)c(C=Nc3ccc(Cl)cc3)c(NCCO)nc12	-2	-33
CCC1(c2ccc(F)cc2)NC(=O)N(CC(=O)Nc2ccc(C)c(S(=O)(=O)N3CCOCC3)c2)C1=O (stereo not drawn)	9	/
Cc1nn(-c2ccccc2)nc1C(N)=O	-7	/
CCC(C)(C(=O)NC1CCCC1)N(Cc1cccs1)C(=O)c1ccc2c(c1)OCO2 (stereo not drawn)	/	-14
Cc1nc2c(=O)n(C)c(=O)nc-2n(C)n1	/	101*
